Screening data deposited in PubChem by Fisher Drug Discovery Resource Center.
NPYLR7 ag – mosquito NPYLR7 agonism; hit rate 0.15% among 270,000; AID 1259423; activation, % at 10 µM; HEK293T NPYLR7/Galpha15, GCaMP6s calcium fluorescence; in the data active means activation above about 40%;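 further: 0% = vehicle and 100% = reference agonist at the receptor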
mcGAS inh – mouse cGAS inhibition by luminescence; recombinant cGAS, Kinase-Glo ATP depletion luminescence; inhibition, % at 12.5 µM; hit rate 0.15% among 160,000; AID 1259399;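 further: 0% = negative control wells and 100% = reference inhibitor with no enzyme activity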
Target sequence (Q8C6L5 whole entry, looked up): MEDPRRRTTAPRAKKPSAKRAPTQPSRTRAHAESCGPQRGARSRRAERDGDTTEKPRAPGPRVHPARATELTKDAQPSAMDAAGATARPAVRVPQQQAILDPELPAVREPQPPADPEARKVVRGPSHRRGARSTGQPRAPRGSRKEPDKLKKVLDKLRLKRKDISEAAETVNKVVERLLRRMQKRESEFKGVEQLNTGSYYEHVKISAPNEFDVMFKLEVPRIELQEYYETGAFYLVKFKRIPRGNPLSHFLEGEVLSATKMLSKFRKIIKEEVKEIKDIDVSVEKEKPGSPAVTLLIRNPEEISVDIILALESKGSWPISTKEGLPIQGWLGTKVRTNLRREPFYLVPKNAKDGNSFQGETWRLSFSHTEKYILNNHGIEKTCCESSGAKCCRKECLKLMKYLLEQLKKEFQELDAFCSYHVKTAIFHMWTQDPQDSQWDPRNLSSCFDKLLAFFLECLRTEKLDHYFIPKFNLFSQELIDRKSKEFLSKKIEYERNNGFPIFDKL
hcGAS inh – inhibitors of human cGAS | recombinant h-cGAS, ATP depletion, Kinase-Glo luminescence | inhibition, % at 12.5 µM | AID 1259398 | Q8N884 | hit rate 0.081% among 290,000;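 further: 0% = vehicle reaction and 100% = reaction without DNA for no activity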
* = called active by the depositor; nt = no result shown; ! = a repeat was not active. Sampled rows, rich in hits. Any-hit rate of the full collection: about 0.28%. Unless noted, no stated cut-off is given here; in the data, active means inhibition above about 40%; inactive means the rest.

SMILES | NPYLR7 ag | mcGAS inh | hcGAS inh
COc1ccc(C(=O)N(Cc2ccccc2)C2CCC(NC(=O)C3CCN(C(=O)c4ccc(Cl)cc4)CC3)CC2)cc1 (centres undefined) | 3.0 | -8.1 | -5.6
Cc1ccc(-c2csc3nc(CN(Cc4ccccc4)CC(O)COCC(C)C)[nH]c(=O)c23)cc1C (centres undefined) | -7.5 | -3.3 | -1.4
CN(C)/C=C1\C(=O)N(c2c(Cl)cccc2Cl)c2cc(C=C(C#N)C#N)ccc21 | 125.2* | nt | -37.8
CCOC(=O)Nc1ccc(C(=O)OCC(=O)N(C)C2CCC(C)CC2)cc1 (centres undefined) | -5.2 | nt | -5.0
O=C1/C(=C/c2ccc(-c3cccc(Cl)c3)o2)NC(=S)N1c1ccccc1 | 4.3 | -0.4 | -2.9
O=C1/C(=C/c2cccc(F)c2)Oc2c1ccc(O)c2CN1CCN(CCO)CC1 | 57.5* | 2.3 | 8.5
N#CC(=CC1C(=O)N(c2c(Cl)cccc2Cl)c2ccccc21)C(N)=NCc1ccccc1 (centres undefined) | -10.8 | nt | -3.6
CC(=O)Nc1sc2c(c1-c1nc3ccccc3s1)CCN(Cc1ccccc1)C2 | 196.8* | -6.6 | -3.3
COc1cc(-c2cccc(CCN)c2)cc(OC)c1OC | 11.4 | -8.8 | -5.0
Cc1nc2c(c(N3CCCC3)n1)CN(C(=O)Nc1cc(C(F)(F)F)cc(C(F)(F)F)c1)CC2 | -10.0 | -3.9 | -9.5
C[C@@H](NC(=O)CN1Cc2ccc(N3CCOCC3)nc2C1=O)c1ccccc1 | 61.2* | -6.5 | -4.6
Oc1cc(O)c2c(c1)O[C@H](c1ccc(O)c(O)c1)[C@@H](O)C2 | -1.4 | -5.0 | -2.0
CNc1nc(NCc2ccccc2)c2sccc2n1 | 7.9 | nt | -6.8
CCCc1cc(=O)[nH]c(SCc2cn3cc(C)ccc3n2)n1 | -9.0 | nt | -8.5
CC[n+]1c2ccccc2cc2ccccc21 | 9.7 | nt | -2.7
CCCCC(=O)Nc1nc(-c2ccccc2)c(C)s1 | 6.3 | -7.6 | -0.6
CCOCCCN1C(=O)C(=Cc2ccccc2O)NC1=S | 119.6* | nt | 0.8
Cc1ccc(Nc2nc3c([nH]2)c(=O)n(C)c(=O)n3C)cc1 | 6.0 | -10.6 | -5.0
O=c1[nH]cnc2c1C(c1cccc([N+](=O)[O-])c1)c1c(nc[nH]c1=O)O2 | -0.3 | -7.4 | -8.0
Cc1ccc(N2NC(=O)/C(=C/c3cccc(OC(=O)c4cccs4)c3)C2=O)cc1Cl | -0.3 | 53.3* | -0.2
COc1cccc(CN2CCCN(C(=O)c3ccco3)CC2)c1O | 6.6 | -17.5 | -4.7
COc1ccc([C@@H]2C[C@H](NC(C)=O)C[C@H](C3CCCCC3)O2)cn1 | 0.1 | -9.2 | -4.9
Cc1cc(C)nc(SCc2cc(=O)c(OC(=O)Cc3ccc([N+](=O)[O-])cc3)co2)n1 | -11.3 | 8.9 | -5.8
CN(C)C1CCCN(CCCc2ccco2)CC1 (centres undefined) | nt | -3.8 | -2.3
CCOC(=O)C1CCN(C(=O)C(C)n2ccsc2=NC(=O)c2cccc(C(F)(F)F)c2)CC1 (centres undefined) | -8.2 | nt | 3.0
SMILES | NPYLR7 ag | mcGAS inh | hcGAS inh
Cc1ccc(S(=O)(=O)Nc2cc(Sc3ncn[nH]3)c(O)c3ccccc23)c(C)c1 | -5.8 | 40.5* | -8.2
O=C(Cn1cc(-c2nnc(-c3ccco3)o2)c2ccccc21)N1CCCC1 | 1.8 | -6.6 | -4.9
CCOC(=O)Cn1c(=NC(=O)c2ccn(C)n2)sc2cc(CC)ccc21 | -0.3 | -5.1 | -2.1
CCCCCN=C(N)NN=Cc1c[nH]c2ccc(OC)cc12 | 46.5* | nt | -3.9
CC1=NN(c2cccc(C(=O)O)c2)C(=O)/C1=C\c1ccc(-c2ccccc2C(=O)O)o1 | -3.7 | 63.6* | -6.0
CC1C(=O)c2cccc3c(=O)n(-c4ccccc4)c(O)c(c23)C1=O (centres undefined) | 82.9* | nt | 4.4
COc1ccc(C(=O)C=Cc2cc(OC)c(O)c(OC)c2)cc1F | 64.2* | 4.8 | -4.3
O=C(c1nccc2ccccc12)N1CCN(CC2CCCC2)CC1 | 125.6* | nt | -3.5
COC(=O)[C@@H]1CCCN1Cc1nc(-c2ccc(OC)c(OC)c2)oc1C | 4.3 | nt | -3.8
O=C(N1CCCC1c1cccs1)C12CC3CC(CC(C3)C1)C2 (centres undefined) | nt | -2.4 | 2.2
COc1ccc(C(=O)C=Cc2cccc(O)c2)cc1F | -1.7 | 22.7 | 0.6
Cc1c(CNc2nc(-c3cccnc3)nc3c2CNC3)oc2ccccc12 | 25.7 | -18.6 | -0.4
O=C(Nc1ccc(N2CCCC2)c(C(=O)NCc2ccccc2)c1)c1ccccc1Br | -3.5 | -0.7 | -1.9
COCCN(Cc1nccn1Cc1ccccc1C)S(=O)(=O)c1ccc(C)cc1 | 15.1 | -5.9 | -7.1
N#Cc1cc(I)c(O)c([N+](=O)[O-])c1 | -7.1 | nt | 67.1*
FC(F)(F)c1cc(-c2cccs2)nc2ncnn12 | 94.7* | -1.9 | -5.0
O=C1c2ccccc2-c2nc3ccccc3nc21 | 2.3 | nt | -0.7
O=C(c1ccc(Cl)cc1)N(Cc1nccn1Cc1ccc(F)c(F)c1)CC1CC1 | 17.7 | -4.1 | -4.2
COc1ccc(/C=C2\Oc3c(ccc4c3CN(CC3CCCO3)CO4)C2=O)cc1OC (centres undefined) | 87.9* | -5.8 | -5.3
O[C@@H]1CN(Cc2ccc3c(c2)OCO3)CC[C@H]1c1ccc2c(c1)OCO2 | 1.7 | nt | -2.6
COc1cc([N+](=O)[O-])cc(/C=C2/SC(=S)N(CC(=O)O)C2=O)c1O | -6.2 | -3.6 | -4.3
CC1=NN(c2cccc(C(=O)O)c2)C(=O)/C1=C\c1ccc(-c2cc([N+](=O)[O-])ccc2O)o1 | -16.9 | 7.9 | 4.6
COC(=O)/C(C#N)=C/c1c(Oc2ccc(C)cc2)nc2ccccn2c1=O | 9.7 | -7.8 | -7.6
COc1ccc(/C=C2\Oc3c4c(cc(C)c3C2=O)OCN(CC2CCCO2)C4)cc1OC (centres undefined) | 14.6 | 3.3 | 1.0
CC(=O)NC1CCN(c2cc(C)c3cc4c(cc3n2)CCC4)CC1 | 6.5 | nt | -5.6
SMILES | NPYLR7 ag | mcGAS inh | hcGAS inh
COc1cc(OC)c(OC)cc1/C=N\NC(=O)CSc1nc2ccccc2[nH]1 | 7.0 | -4.9 | -3.7
COCCN(Cc1ccc(C)cc1)CC(O)COCC(C)C (centres undefined) | 17.8 | 90.1* | 1.2
FC(F)(F)c1nc2c(Cl)cc(Cl)cc2[nH]1 | 3.3 | nt | 55.9*
Cc1ccccc1/C=C1\Oc2c(ccc3c2CN(C2CCS(=O)(=O)C2)CO3)C1=O (centres undefined) | 42.4 | 9.1 | 23.0
COc1ccc(C=C2Oc3cc(O)ccc3C2=O)c(OC)c1 | 33.7 | nt | -8.1
O=[Si]=O | -2.6 | 42.0* | -9.5
O=C(O)c1ccccc1OP(=O)(O)O | -10.4 | 60.9* | 5.1
CCCNc1nc2ccccn2c(=O)c1C=C1SC(=S)N(CC(C)C)C1=O | 1.8 | nt | -13.0
Cc1nc2ccc(N(C)CC(=O)N(C)CC(F)(F)F)cc2s1 | -2.0 | 15.7 | 17.3
O=C(NN=Cc1ccccc1C(F)(F)F)c1cnccn1 | -5.3 | 55.2* | 0.8
